In PubChem BioAssay (Tox21):
Unmarked numbers belong to inactive results. Records with an inconclusive call do not appear. A call without a number means that no potency is given here. Activity calls are given as the source filed them. Calls follow the shape of the full dose curve.

How the values were obtained:
[1] = molecular target: Acetylcholinesterase (Homo sapiens) (UniProt P22303); assay: Acetylcholinesterase (AChE) small molecule antagonists: colormetric cell-based qHTS assay (AID 1347395); also: nearly all actives have a fitted effect of over 30% in size; also: potency is read from the fitted curve at half-maximal effect
How it was run: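 Endogenous AChE of human neuroblastoma SH-SY5Y cells was measured with an Ellman-type DTNB/acetylthiocholine mix. Compound pretreatment lasted 30 min at 37 C; substrate reaction ran 90 min at 37 C.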

[2] = molecular target: Acetylcholinesterase (Homo sapiens) (UniProt P22303); assay: Acetylcholinesterase (AChE) small molecule antagonists: enzyme-based qHTS assay (AID 1347397); settings: Potency: AChE enzyme activity inhibition; outcome: AChE enzyme activity inhibition; also: nearly all actives have a fitted effect of over 55% in size; also: potency is read from the fitted curve at half-maximal effect
How it was run: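 Tox21 library chemicals are tested in qHTS format against recombinant human AChE. The enzyme, dispensed at 50 mU/mL, sits with compound for 30 min at room temperature. A DTNB–acetylthiocholine cocktail follows, and colour is read after 10 min.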

[3] = molecular target: Acetylcholinesterase (Homo sapiens) (UniProt P22303); assay: Acetylcholinesterase (AChE) small molecule antagonists: enzyme-based qHTS assay with human liver microsomes (AID 1347399); settings: Potency: qHTS inhibition; outcome: qHTS inhibition; also: nearly all actives have a fitted effect of over 60% in size
How it was run: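 Recombinant human AChE (50 mU/mL in the enzyme mix) and human liver microsomes (0.25 mg/mL final) were preincubated with compound and NADPH (0.25 mg/mL final) for 30 min at 37 C. Acetylthiocholine/DTNB was then added; thiocholine was read colorimetrically after 10 min at room temperature.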

[4] = molecular target: Acetylcholinesterase (Homo sapiens) (UniProt P22303); assay: Acetylcholinesterase (AChE) small molecule antagonists: fluorescence cell-based qHTS assay (AID 1347398); settings: Potency: AChE activity; outcome: AChE activity; also: nearly all actives have a fitted effect of over 50% in size; also: potency is read from the fitted curve at half-maximal effect
How it was run: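 Cellular AChE inhibition: SH-SY5Y cells treated with test chemical for 30 min at 37 C, then acetylthiocholine hydrolysis followed over 40 min at room temperature via thiocholine-reactive Thiolite Green fluorescence (490/520 nm).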

Chain of Acetylcholinesterase (Homo sapiens) (P22303 whole entry, looked up): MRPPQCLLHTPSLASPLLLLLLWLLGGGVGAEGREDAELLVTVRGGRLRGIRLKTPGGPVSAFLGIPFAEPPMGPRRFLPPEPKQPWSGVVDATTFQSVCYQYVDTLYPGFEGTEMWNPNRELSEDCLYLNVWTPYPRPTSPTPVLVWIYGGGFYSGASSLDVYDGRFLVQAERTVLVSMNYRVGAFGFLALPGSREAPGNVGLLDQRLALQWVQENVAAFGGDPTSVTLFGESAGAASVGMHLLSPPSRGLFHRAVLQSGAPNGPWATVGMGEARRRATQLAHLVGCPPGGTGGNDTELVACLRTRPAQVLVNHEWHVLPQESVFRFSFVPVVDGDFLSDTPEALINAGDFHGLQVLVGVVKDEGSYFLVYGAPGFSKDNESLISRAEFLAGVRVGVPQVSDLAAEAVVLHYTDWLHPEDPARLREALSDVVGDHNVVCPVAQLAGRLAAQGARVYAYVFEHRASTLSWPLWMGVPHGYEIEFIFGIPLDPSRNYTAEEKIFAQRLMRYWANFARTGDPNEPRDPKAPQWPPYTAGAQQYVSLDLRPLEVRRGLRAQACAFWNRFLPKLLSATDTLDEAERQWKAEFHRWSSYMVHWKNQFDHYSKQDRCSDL

Structure (SMILES): C=CCN1CCc2nc(N)sc2CC1
- Potency [1]: inactive
- Potency [2]: inactive
- Potency [3]: inactive

Structure (SMILES): Cc1ccc2c(c1)CCCN2
- Potency [1]: inactive
- Potency [2]: inactive
- Potency [3]: inactive

Structure (SMILES): CC(C)(Cc1c[nH]c2ccccc12)NCC(O)COc1ccccc1C#N (stereo not drawn)
- Potency [1]: inactive
- Potency [2]: inactive
- Potency [3]: inactive

Structure (SMILES): CC(C)(C)NSc1nc2ccccc2s1
- Potency [1]: inactive
- Potency [2]: inactive
- Potency [3]: inactive

Structure (SMILES): NS(=O)(=O)c1cc2c(cc1C(F)(F)F)NC(Cc1ccccc1)NS2(=O)=O (stereo not drawn)
- Potency [1]: 38.9 µM (active)
- Potency [2]: inactive
- Potency [3]: inactive

Structure (SMILES): CSc1ccc(C(=O)c2[nH]c(=O)[nH]c2C)cc1
- Potency [1]: inactive
- Potency [2]: inactive
- Potency [3]: inactive

Structure (SMILES): CC(=O)Nc1cc(S(=O)(=O)O)cc2cc(S(=O)(=O)O)c(N=Nc3ccccc3)c(O)c12
- Potency [1]: inactive
- Potency [2]: inactive
- Potency [3]: inactive

Structure (SMILES): COc1ccc2cc(C=O)ccc2c1
- Potency [1]: inactive
- Potency [2]: inactive
- Potency [3]: inactive

Structure (SMILES): CCOc1ccc(C(=O)OCCN(CC)CC)cc1
- Potency [1]: inactive
- Potency [2]: inactive
- Potency [3]: inactive

Structure (SMILES): NC(=O)n1c(O)c(C(=O)c2cccs2)c2cc(Cl)ccc21
- Potency [1]: inactive
- Potency [2]: inactive
- Potency [3]: inactive

Structure (SMILES): N=C(N)c1ccc2cc(OC(=O)c3ccc(N=C(N)N)cc3)ccc2c1
- Potency [1]: 27.5 µM (active)
- outcome [2]: inactive
- outcome [3]: inactive

Structure (SMILES): CCCCCCCC/C=C/C(=O)O
- Potency [1]: inactive
- Potency [2]: inactive
- Potency [3]: inactive

Structure (SMILES): COC(=O)c1ccccc1C(=O)c1ccc(OCCN2CCCCC2)cc1
- Potency [1]: inactive
- Potency [2]: inactive
- Potency [3]: inactive

Structure (SMILES): Cc1ccccc1N=C(N)N=C(N)N
- Potency [1]: inactive
- Potency [2]: inactive
- Potency [3]: inactive

Structure (SMILES): CCCOc1ccc2c(c1)CC[C@@H]1[C@@H]2CC[C@]2(C)C(OC)CC[C@@H]12 (stereo partly drawn)
- Potency [1]: inactive
- Potency [2]: inactive
- Potency [3]: inactive

Structure (SMILES): O=C1[C@H]2CCCC[C@H]2C(=O)N1CCCCN1CCN(c2nsc3ccccc23)CC1
- Potency [1]: inactive
- Potency [2]: inactive
- Potency [3]: inactive

Structure (SMILES): COc1ccccc1OCCNCC(O)COc1cccc2[nH]c3ccccc3c12 (stereo not drawn)
- Potency [1]: inactive
- Potency [2]: inactive
- Potency [3]: inactive

Structure (SMILES): O=C1Cc2cc(CCN3CCN(c4nsc5ccccc45)CC3)c(Cl)cc2N1
- Potency [1]: inactive
- Potency [2]: inactive
- Potency [3]: inactive

Structure (SMILES): Cc1cc(C)c(O)c(C(C)(C)C)c1
- Potency [1]: inactive
- Potency [2]: inactive
- Potency [3]: inactive

Structure (SMILES): CN(C[C@@H](CC[N+]12CCC(C3CCCCC3)(CC1)CC2)c1ccc(Cl)c(Cl)c1)C(=O)c1cc(C(F)(F)F)cc(C(F)(F)F)c1
- outcome [1]: inactive
- Potency [2]: 7.96 µM (active)
- outcome [3]: inactive

Structure (SMILES): Cc1ncc([N+](=O)[O-])n1CC(C)O (stereo not drawn)
- Potency [1]: inactive
- Potency [2]: inactive
- Potency [3]: inactive

Structure (SMILES): c1ccc([C@H]2CN3CCSC3=N2)cc1
- outcome [1]: inactive
- outcome [2]: inactive
- outcome [3]: inactive

Structure (SMILES): C=CCCCC
- Potency [1]: inactive
- Potency [2]: inactive
- Potency [3]: inactive

Structure (SMILES): CCCCC(CC)CNC(=O)CC(C)OC(=O)CCC(=O)O (stereo not drawn)
- Potency [1]: inactive
- Potency [2]: inactive
- Potency [3]: inactive

Structure (SMILES): CCCC(C(=O)OCCN(CC)CC)(c1ccccc1)c1ccccc1
- Potency [1]: inactive
- Potency [2]: inactive
- Potency [3]: inactive

Structure (SMILES): Cc1cccc(C)c1NC(=O)CN(CC(=O)O)CC(=O)O
- Potency [1]: inactive
- Potency [2]: inactive
- Potency [3]: inactive

Structure (SMILES): NCc1ccco1
- Potency [1]: inactive
- Potency [2]: inactive
- Potency [3]: inactive

Structure (SMILES): N=C1C=CC(=C(c2ccc(N)cc2)c2ccc(N)cc2)C=C1
- Potency [1]: inactive
- Potency [4]: 39.9 µM (active)
- Potency [3]: inactive

Structure (SMILES): CCN(CC)c1ccc2c(-c3ccccc3C(=O)O)c3ccc(=[N+](CC)CC)cc-3oc2c1
- Potency [1]: inactive
- Potency [2]: inactive
- Potency [3]: inactive

Structure (SMILES): O=C1NCCN1CCN1CCC(c2cn(-c3ccc(F)cc3)c3ccc(Cl)cc23)CC1
- Potency [1]: inactive
- Potency [4]: 24.5 µM (active)
- Potency [3]: inactive

Structure (SMILES): NC(=O)c1c(Cl)cccc1Cl
- Potency [1]: inactive
- Potency [4]: inactive
- Potency [3]: inactive

Structure (SMILES): CC(C)(O)c1ccc(CNC(=O)c2cccnc2Oc2ccc(F)cc2)cc1
- Potency [1]: inactive
- Potency [2]: inactive
- Potency [3]: inactive

Structure (SMILES): CCCCCCCCSCc1cc(C)c(O)c(CSCCCCCCCC)c1
- Potency [1]: inactive
- Potency [4]: inactive
- Potency [3]: inactive

Structure (SMILES): CN(C)CC/C=C1\c2ccccc2Sc2ccc(Cl)cc21
- Potency [1]: inactive
- Potency [2]: inactive
- Potency [3]: inactive

Structure (SMILES): CC(=O)N(CC(=O)N(C)C)c1ccccc1
- Potency [1]: inactive
- Potency [2]: inactive
- Potency [3]: inactive

Structure (SMILES): CC1CCCCN1CCCOC(=O)c1ccc(OC2CCCCC2)cc1 (stereo not drawn)
- Potency [1]: 17.4 µM (active)
- Potency [4]: 12.3 µM (active)
- Potency [3]: inactive

Structure (SMILES): Cc1ncc([C@@H](CCCCCCc2ccc3c(n2)NCCC3)CC(=O)O)cn1
- Potency [1]: 56.4 µM (active)
- Potency [2]: inactive
- Potency [3]: inactive

Structure (SMILES): CC[N+](C)(CC)CCOC(=O)C1c2ccccc2Oc2ccccc21
- Potency [1]: inactive
- Potency [2]: inactive
- Potency [3]: inactive

Structure (SMILES): COc1cc(N)c(Cl)cc1C(=O)NC1CCN(CCCOc2ccc(F)cc2)CC1OC (stereo not drawn)
- Potency [1]: inactive
- Potency [2]: inactive
- Potency [3]: inactive

Structure (SMILES): CCCCCCCCCOC(=O)c1ccc(O)cc1
- Potency [1]: inactive
- Potency [4]: inactive
- Potency [3]: inactive

Structure (SMILES): NC1CCN(c2nc3c(cc2F)c(=O)c(C(=O)O)cn3-c2ccc(F)cc2F)C1 (stereo not drawn)
- Potency [1]: inactive
- Potency [4]: inactive
- Potency [3]: inactive
